# Results taken from PubChem BioAssay.
# Values without a mark were called inactive. The source made the active and inactive calls. How the calls were made is not given here.
# Biological target: L-lactate dehydrogenase (Plasmodium falciparum (isolate CDC / Honduras)) (UniProt Q27743)
# Assay: PfLDH activity inhibition – cell lysate, 3D7 strain, counter-screen for P. falciparum growth inhibition project (AID 2304);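 further: 0% = vehicle and 100% = reference inhibitor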
# Details: P. falciparum 3D7 crude extract, LDH APAD/NBT absorbance; at 2 µM; hits give high values
# Chain of L-lactate dehydrogenase (Plasmodium falciparum (isolate CDC / Honduras)) (Q27743 whole entry, looked up): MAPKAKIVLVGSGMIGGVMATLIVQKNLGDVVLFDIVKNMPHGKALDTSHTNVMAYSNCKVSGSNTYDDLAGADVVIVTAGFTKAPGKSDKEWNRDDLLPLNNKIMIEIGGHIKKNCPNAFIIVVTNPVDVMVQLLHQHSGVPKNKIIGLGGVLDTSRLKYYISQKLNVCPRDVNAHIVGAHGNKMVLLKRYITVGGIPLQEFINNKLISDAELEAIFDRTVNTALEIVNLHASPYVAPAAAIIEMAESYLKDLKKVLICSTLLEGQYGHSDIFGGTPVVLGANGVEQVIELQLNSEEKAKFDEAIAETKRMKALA
row,SMILES,inhibition [%]
1,Cc1cc(N(C)CCN(C)C)nc(Nc2ccc(Cl)cc2)n1,-3
2,c1ccc(CN2CCC(Nc3ccc(-c4cn[nH]c4-c4ccccn4)nc3)CC2)cc1,-5
3,O=C(Nc1ccc2c(c1)CCN2C1CCN(Cc2ccc(O)cc2)C1)c1ccco1 (stereo not drawn),-2
4,Cc1ccc(NC(=O)c2ccc(CN3CCCN(CC4CCCCC4)CC3)cc2)cc1,-3
5,COc1ccc2ccccc2c1CCCCN1CCN(CC(c2ccc(F)cc2)N2CCC(N3CCCC3)CC2)CC1 (stereo not drawn),7
6,O=C(NCCN1CCC(NC(=O)c2ccc(-c3ccccn3)s2)CC1)c1ccc(Cl)c(Cl)c1,-5
7,Cc1cc(NN=Cc2ccc(F)cc2)c2ccc(F)cc2n1,0
8,C=C[C@H]1CN(CCCCCCC)CC[C@H]1CCNc1ccnc2ccc(OC)cc12,7
9,CCC(O)c1ccc(Br)cc1NC(=O)c1cccc(Cl)c1 (stereo not drawn),-5
10,FC(F)(F)c1ccc2nc(-c3cccc(-c4ccc(CNCCc5ccncc5)cc4)c3)[nH]c2c1,-1
11,CC(C)C[C@@H](/C=N/N1CC(=O)NC1=O)NC(=O)[C@H](CC(C)C)NC(=O)c1ccc(OCCN2CCOCC2)cc1,1
12,Cc1cccc2[nH]c(-c3cccc(-c4ccc(CNCc5cnn(-c6ccccc6)n5)cc4)c3)nc12,-4
13,CCNC(=O)N[C@@H]1CN[C@@H](C#Cc2cc3c(Nc4ccc(OCc5cccc(F)c5)c(Cl)c4)ncnc3s2)C1,0
14,CN1CCN(CCCN(Cc2ccc(-c3ccc(CNC4CCCC4)cc3)cc2)C(=O)CCC2CCCC2)CC1,2
15,CCOC(=O)c1c[nH]c2c(sc3cc(OC)ccc32)c1=O,3
16,CS(=O)(=O)c1ccc(-c2cncc(Cl)n2)cc1,7
17,Cc1cccc2[nH]c(-c3cccc(-c4ccc(NC(=O)C(C)(C)c5ccccn5)cc4)c3)nc12,-1
18,CN1CCc2ccc(NC(=O)Nc3ccc(Cl)c(Cl)c3)cc2C1,1
19,CCCCCCCCn1c2c(c(=N)c3c1CCC3)CCC2,-5
20,Cc1cc(N2CCCN(C)CC2)nc(Nc2ccc(Cl)cc2)n1,1

row,SMILES,inhibition [%]
1,N#CCSc1nnc(-c2ccccc2)c2ccccc12,-1
2,CC(=O)N1CCC(C(=O)Nc2ccc(-c3cccc(-c4nc5ccc(C(F)(F)F)cc5[nH]4)c3)cc2)CC1,-9
3,Cc1cc(N[C@@H](CC(C)C)C(=O)NCCOc2ccccc2)nc(NCCOc2ccccc2)n1,-2
4,O=C(Nc1cccc(CN2CCCN(Cc3ncc[nH]3)CC2)c1)c1ccc(Cl)c(Cl)c1,1
5,O=C(NC1CCCCC1)c1csc(C2CCCN(C(=O)c3ccc(O)c(-c4cccc(C(F)(F)F)c4)c3)C2)n1 (stereo not drawn),5
6,CC(=O)c1ccc(O)c(CC(O)CO)c1 (stereo not drawn),4
7,O=C(/C=C/c1cc(C(F)(F)F)ccc1F)NCCCCCN1CCC(c2c[nH]c3ccccc23)CC1,-1
8,Cc1nc2c(-n3cc(Cn4ccnc4)c4ccccc43)ncnc2n1-c1ccc(Cl)cc1Cl,-5
9,Cc1cc(NC(=O)c2ccco2)ccc1OC1CCN(Cc2ccc(F)cc2)CC1,-2
10,Cc1cc(CN2CCCC(OC(c3ccc(F)cc3)c3ccc(F)cc3)C2)ccc1O (stereo not drawn),3
11,NC(N)=NN=CC(=O)Nc1cc([N+](=O)[O-])cc([N+](=O)[O-])c1,-4
12,COc1cc(Nc2nccc(N3CCC(NS(=O)(=O)c4ccc(NC(C)=O)cc4)CC3)n2)cc(OC)c1OC,-3
13,O=C(c1cccs1)N1N=C(c2cccs2)CC1c1cccc([N+](=O)[O-])c1 (stereo not drawn),-10
14,Oc1ccc(Cl)c2c1C(c1ccccc1)=NCC2,-4
15,Cc1nc(C)c(CC(=O)Nc2cccc(-c3cccc(-c4nc5ccc(C(F)(F)F)cc5[nH]4)c3)c2)s1,-4
16,CN(C)CCOc1cc(NC(=O)Nc2cccc3c(-c4ccncc4)cccc23)ccc1I,0
17,Cc1ccc(CN=C(N)NC(=O)c2nc(Cl)c(NCc3ccc(Cl)cc3)nc2N)c(C)c1,-5
18,O=C(Nc1ccc(OC2CCN(Cc3ccccc3)CC2)c(Cl)c1)c1cccs1,4
19,COc1ccc(-c2cncc(-c3ccc(OC)c(OC)c3)n2)cc1OC,6

# System: not listed separately
# Assay: inhibition of 3D7 malaria parasite growth – strain 3D7 (AID 2306);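 further: 0% = DMSO wells and 100% = chloroquine plus artemisinin control wells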
# Details: P. falciparum 3D7 erythrocytic growth, LDH absorbance, 72 h; at 2 µM; hits give high values
row,SMILES,growth inhibition
1,Cc1cc(N(C)CCN(C)C)nc(Nc2ccc(Cl)cc2)n1,92% (active)
2,c1ccc(CN2CCC(Nc3ccc(-c4cn[nH]c4-c4ccccn4)nc3)CC2)cc1,97% (active)
3,O=C(Nc1ccc2c(c1)CCN2C1CCN(Cc2ccc(O)cc2)C1)c1ccco1 (stereo not drawn),97% (active)
4,Cc1ccc(NC(=O)c2ccc(CN3CCCN(CC4CCCCC4)CC3)cc2)cc1,93% (active)
5,COc1ccc2ccccc2c1CCCCN1CCN(CC(c2ccc(F)cc2)N2CCC(N3CCCC3)CC2)CC1 (stereo not drawn),99% (active)
6,O=C(NCCN1CCC(NC(=O)c2ccc(-c3ccccn3)s2)CC1)c1ccc(Cl)c(Cl)c1,97% (active)
7,Cc1cc(NN=Cc2ccc(F)cc2)c2ccc(F)cc2n1,99% (active)
8,C=C[C@H]1CN(CCCCCCC)CC[C@H]1CCNc1ccnc2ccc(OC)cc12,95% (active)
9,CCC(O)c1ccc(Br)cc1NC(=O)c1cccc(Cl)c1 (stereo not drawn),80% (active)
10,FC(F)(F)c1ccc2nc(-c3cccc(-c4ccc(CNCCc5ccncc5)cc4)c3)[nH]c2c1,99% (active)
11,CC(C)C[C@@H](/C=N/N1CC(=O)NC1=O)NC(=O)[C@H](CC(C)C)NC(=O)c1ccc(OCCN2CCOCC2)cc1,94% (active)
12,Cc1cccc2[nH]c(-c3cccc(-c4ccc(CNCc5cnn(-c6ccccc6)n5)cc4)c3)nc12,102% (active)
13,CCNC(=O)N[C@@H]1CN[C@@H](C#Cc2cc3c(Nc4ccc(OCc5cccc(F)c5)c(Cl)c4)ncnc3s2)C1,85% (active)
14,CN1CCN(CCCN(Cc2ccc(-c3ccc(CNC4CCCC4)cc3)cc2)C(=O)CCC2CCCC2)CC1,98% (active)
15,CCOC(=O)c1c[nH]c2c(sc3cc(OC)ccc32)c1=O,96% (active)
16,CS(=O)(=O)c1ccc(-c2cncc(Cl)n2)cc1,100% (active)
17,Cc1cccc2[nH]c(-c3cccc(-c4ccc(NC(=O)C(C)(C)c5ccccn5)cc4)c3)nc12,97% (active)
18,CN1CCc2ccc(NC(=O)Nc3ccc(Cl)c(Cl)c3)cc2C1,80% (active)
19,CCCCCCCCn1c2c(c(=N)c3c1CCC3)CCC2,99% (active)
20,Cc1cc(N2CCCN(C)CC2)nc(Nc2ccc(Cl)cc2)n1,96% (active)

row,SMILES,growth inhibition
1,N#CCSc1nnc(-c2ccccc2)c2ccccc12,84% (active)
2,CC(=O)N1CCC(C(=O)Nc2ccc(-c3cccc(-c4nc5ccc(C(F)(F)F)cc5[nH]4)c3)cc2)CC1,88% (active)
3,Cc1cc(N[C@@H](CC(C)C)C(=O)NCCOc2ccccc2)nc(NCCOc2ccccc2)n1,89% (active)
4,O=C(Nc1cccc(CN2CCCN(Cc3ncc[nH]3)CC2)c1)c1ccc(Cl)c(Cl)c1,100% (active)
5,O=C(NC1CCCCC1)c1csc(C2CCCN(C(=O)c3ccc(O)c(-c4cccc(C(F)(F)F)c4)c3)C2)n1 (stereo not drawn),96% (active)
6,CC(=O)c1ccc(O)c(CC(O)CO)c1 (stereo not drawn),100% (active)
7,O=C(/C=C/c1cc(C(F)(F)F)ccc1F)NCCCCCN1CCC(c2c[nH]c3ccccc23)CC1,88% (active)
8,Cc1nc2c(-n3cc(Cn4ccnc4)c4ccccc43)ncnc2n1-c1ccc(Cl)cc1Cl,89% (active)
9,Cc1cc(NC(=O)c2ccco2)ccc1OC1CCN(Cc2ccc(F)cc2)CC1,96% (active)
10,Cc1cc(CN2CCCC(OC(c3ccc(F)cc3)c3ccc(F)cc3)C2)ccc1O (stereo not drawn),89% (active)
11,NC(N)=NN=CC(=O)Nc1cc([N+](=O)[O-])cc([N+](=O)[O-])c1,100% (active)
12,COc1cc(Nc2nccc(N3CCC(NS(=O)(=O)c4ccc(NC(C)=O)cc4)CC3)n2)cc(OC)c1OC,91% (active)
13,O=C(c1cccs1)N1N=C(c2cccs2)CC1c1cccc([N+](=O)[O-])c1 (stereo not drawn),95% (active)
14,Oc1ccc(Cl)c2c1C(c1ccccc1)=NCC2,95% (active)
15,Cc1nc(C)c(CC(=O)Nc2cccc(-c3cccc(-c4nc5ccc(C(F)(F)F)cc5[nH]4)c3)c2)s1,95% (active)
16,CN(C)CCOc1cc(NC(=O)Nc2cccc3c(-c4ccncc4)cccc23)ccc1I,100% (active)
17,Cc1ccc(CN=C(N)NC(=O)c2nc(Cl)c(NCc3ccc(Cl)cc3)nc2N)c(C)c1,101% (active)
18,O=C(Nc1ccc(OC2CCN(Cc3ccccc3)CC2)c(Cl)c1)c1cccs1,96% (active)
19,COc1ccc(-c2cncc(-c3ccc(OC)c(OC)c3)n2)cc1OC,95% (active)
